Measurements as given in the supplement of paper PMC12494721.
Where a name gives a salt, the structure may show the parent alone.

Key:
Conditions in all cases: incubation time: 27 h, anaerobic, 37 °C;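 for the amine columns active = adjusted P below 0.05 in both replicates with a change the same way and a mean fold change under 0.8 or over 1.25; inactive = the rest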
[1] = system: Clostridium sporogenes DSM 1664; assay: growth (OD595) fold change vs plate DMSO controls (fold change (ratio)); higher = more growth
How it was run: (§1)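 Anaerobic mGAM cultures in 96-well plates were grown for 27 h at 37 °C, and absorbance was then read at 595 nm. After blank and compound background correction with 20 µM compound solutions in water, a calibration factor of 5 gave OD. Growth is the fold change relative to the median of each plate's DMSO controls. Values are means of 2 biological replicates, with fold changes above 1.5 set to NA.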

[2] = system: Escherichia coli IAI1; assay: as above
How it was run: as §1

[3] = system: Klebsiella aerogenes DSM 30053; assay: as above
How it was run: as §1

[4] = system: Ruminococcus gnavus DSM 108212; assay: as above
How it was run: as §1

[5] = system: Klebsiella aerogenes DSM 30053; assay: fold change of Histamine concentration vs plate DMSO controls (fold change (ratio)); higher = more amine produced, active = hit call of the paper (significant change in both replicates, either direction)
How it was run: (§2)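 Anaerobic mGAM cultures of four gut bacterial strains were grown at 37 °C for 27 h in 80 µL wells, starting at OD 0.1 before 1:1 dilution. Compounds were at 20 µM final (sweeteners 50 µM). Whole cultures were extracted with cold acetonitrile/methanol containing 0.1% formic acid and centrifuged. Amines were quantified by LC–triple-quadrupole MS (dynamic MRM) against external calibration curves and drift-corrected within batch. Each value is the fold change versus plate DMSO controls, averaged over 2 biological replicates.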

[6] = system: Clostridium sporogenes DSM 1664; assay: fold change of Tryptamine concentration vs plate DMSO controls (fold change (ratio)); higher = more amine produced, active = hit call of the paper (significant change in both replicates, either direction)
How it was run: as §2

[7] = system: Ruminococcus gnavus DSM 108212; assay: as above
How it was run: as §2

[8] = system: Escherichia coli IAI1; assay: fold change of Putrescine concentration vs plate DMSO controls (fold change (ratio)); higher = more amine produced, active = hit call of the paper (significant change in both replicates, either direction)
How it was run: as §2

[9] = system: Klebsiella aerogenes DSM 30053; assay: as above
How it was run: as §2

[10] = system: Escherichia coli IAI1; assay: fold change of Cadaverine concentration vs plate DMSO controls (fold change (ratio)); higher = more amine produced, active = hit call of the paper (significant change in both replicates, either direction)
How it was run: as §2

[11] = system: Klebsiella aerogenes DSM 30053; assay: as above
How it was run: as §2

[12] = system: Ruminococcus gnavus DSM 108212; assay: fold change of 2-Phenylethylamine concentration vs plate DMSO controls (fold change (ratio)); higher = more amine produced, active = hit call of the paper (significant change in both replicates, either direction)
How it was run: as §2

Compound	growth [1]	growth [2]	growth [3]	growth [4]	fold change of Histamine concentration [5]	fold change of Tryptamine concentration [6]	fold change of Tryptamine concentration [7]	fold change of Putrescine concentration [8]	fold change of Putrescine concentration [9]	fold change of Cadaverine concentration [10]	fold change of Cadaverine concentration [11]	fold change of 2-Phenylethylamine concentration [12]
CN1CCN(CCCN2c3ccccc3Sc3ccc(C(F)(F)F)cc32)CC1 [Trifluoperazine dihydrochloride] (20 µM)	1.25	1.08	1.05	0.968	0.886 (inactive)	1.06 (inactive)	0.93 (inactive)	1.04 (inactive)	0.955 (inactive)	1.05 (inactive)	1.03 (inactive)	0.964 (inactive)
COC1=C(OC)C(=O)C(CCCCCCCCCCO)=C(C)C1=O [Idebenone] (20 µM)	1.18	1	1.01	0.839	1.06 (inactive)	1.02 (inactive)	1.06 (inactive)	0.947 (inactive)	1.01 (inactive)	1.05 (inactive)	1.08 (inactive)	1.17 (inactive)
CCCCC1C(=O)N(c2ccccc2)N(c2ccccc2)C1=O [Phenylbutazone] (20 µM)	1.03	0.993	1.01	1.02	1.05 (inactive)	0.986 (inactive)	0.969 (inactive)	0.992 (inactive)	1.05 (inactive)	1.01 (inactive)	1.04 (inactive)	0.878 (inactive)
Nc1nc(/C(=C/CC(=O)O)C(=O)N[C@@H]2C(=O)N3C(C(=O)O)=CCS[C@H]23)cs1 [Ceftibuten] (20 µM)	0.5	1.06	1.14	1.27	0.885 (inactive)	1.02 (inactive)	1.04 (inactive)	0.79 (inactive)	1.04 (inactive)	0.942 (inactive)	1.07 (inactive)	1.06 (inactive)
CCC[C@@H]1C[C@@H](C(=O)N[C@@H]([C@H]2O[C@H](SC)[C@H](OP(=O)(O)O)[C@@H](O)[C@H]2O)[C@H](C)Cl)N(C)C1 [Clindamycin Phosphate] (20 µM)	0.836	1.04	0.998	0.709	1.01 (inactive)	0.917 (inactive)	0.844 (inactive)	1.02 (inactive)	1.01 (inactive)	0.987 (inactive)	0.999 (inactive)	0.86 (inactive)
Nc1nc(=O)c2c([nH]1)NC[C@@H](CNc1ccc(C(=O)N[C@@H](CCC(=O)O)C(=O)O)cc1)N2C=O [Folinic acid calcium salt] (20 µM)	0.975	0.979	0.993	0.963	0.976 (inactive)	1.02 (inactive)	0.944 (inactive)	1.05 (inactive)	0.998 (inactive)	0.962 (inactive)	0.999 (inactive)	0.882 (inactive)
Cc1nc2ccccn2c(=O)c1CCN1CCC(C(=O)c2ccc(F)cc2)CC1 [Pirenperone] (20 µM)	0.963	1.01	1.01	1.05	1.06 (inactive)	0.996 (inactive)	0.997 (inactive)	0.995 (inactive)	1.01 (inactive)	1.03 (inactive)	0.983 (inactive)	0.969 (inactive)
N[C@@H](Cc1cc(I)c(Oc2ccc(O)c(I)c2)c(I)c1)C(=O)O [Liothyronine] (20 µM)	0.986	0.992	1.03	1.09	0.981 (inactive)	0.991 (inactive)	0.88 (inactive)	0.906 (inactive)	0.99 (inactive)	1.02 (inactive)	0.993 (inactive)	0.88 (inactive)
CN(C/C=C/C#CC(C)(C)C)Cc1cccc2ccccc12 [Terbinafine] (20 µM)	1.03	1.2	0.972	0.896	1.07 (inactive)	1.01 (inactive)	0.97 (inactive)	1.21 (inactive)	1.01 (inactive)	0.987 (inactive)	0.989 (inactive)	1.02 (inactive)
Nc1ncnc2c1ncn2C1OC(COP(=O)(O)O)C(O)C1O (stereo not drawn) [Adenosine 5'-monophosphate monohydrate] (20 µM)	1.05	1.01	0.973	0.96	1.07 (inactive)	1.01 (inactive)	1.02 (inactive)	1.04 (inactive)	1.02 (inactive)	0.991 (inactive)	0.987 (inactive)	1.01 (inactive)
CC(=O)O[C@]1(C(C)=O)CC[C@H]2[C@@H]3C=C(C)C4=CC(=O)CC[C@]4(C)[C@H]3CC[C@@]21C [Megestrol acetate] (20 µM)	1.03	1.1	0.998	1.07	0.981 (inactive)	1.05 (inactive)	1.04 (inactive)	1.2 (inactive)	0.971 (inactive)	0.982 (inactive)	1.01 (inactive)	1.04 (inactive)
CNC1(C)C2CCC(C2)C1(C)C (stereo not drawn) [Mecamylamine hydrochloride] (20 µM)	1.03	1.06	1.02	1.17	1.02 (inactive)	1.06 (inactive)	1.03 (inactive)	0.992 (inactive)	0.994 (inactive)	0.968 (inactive)	1 (inactive)	1.06 (inactive)
CC(=O)CC(c1ccc([N+](=O)[O-])cc1)c1c(O)c2ccccc2oc1=O (stereo not drawn) [Acenocoumarol] (20 µM)	0.894	1.02	1.02	0.886	0.909 (inactive)	0.94 (inactive)	1.01 (inactive)	1.05 (inactive)	0.989 (inactive)	1.01 (inactive)	1.01 (inactive)	1.02 (inactive)
CO/N=C1\CN(c2nc3c(cc2F)c(=O)c(C(=O)O)cn3C2CC2)CC1CN (stereo not drawn) [Gemifloxacin mesylate] (20 µM)	0.00381	0.0388	0.126	0.376	0.0873 (active)	0.0398 (active)	0.148 (active)	0.735 (inactive)	0.66 (inactive)	0.223 (active)	0.992 (inactive)	0.159 (active)
CN(C)CCCN1c2ccccc2CCc2ccc(Cl)cc21 [Clomipramine hydrochloride] (20 µM)	1.07	0.978	0.972	0.705	1.04 (inactive)	1.04 (inactive)	0.823 (inactive)	0.997 (inactive)	1.03 (inactive)	1.06 (inactive)	0.985 (inactive)	0.82 (inactive)
CN1CC(O)c2cc(N=NC(N)=O)c(O)cc21 (stereo not drawn) [Carbazochrome] (20 µM)	0.927	1.01	0.984	0.959	1.07 (inactive)	1.1 (inactive)	1.15 (inactive)	1.05 (inactive)	1.01 (inactive)	0.914 (inactive)	1.07 (inactive)	1.34 (inactive)
CC(=O)Oc1cc(C(F)(F)F)ccc1C(=O)O [Triflusal] (20 µM)	1.01	0.971	0.952	0.878	1 (inactive)	1.03 (inactive)	1.01 (inactive)	1.04 (inactive)	0.97 (inactive)	0.988 (inactive)	0.992 (inactive)	1.02 (inactive)
CCN1CCCC1CNC(=O)c1cc(S(=O)(=O)CC)c(N)cc1OC (stereo not drawn) [Amisulpride] (20 µM)	1.16	0.998	1	1.31	1.01 (inactive)	1.01 (inactive)	1.04 (inactive)	1.01 (inactive)	0.999 (inactive)	0.987 (inactive)	0.999 (inactive)	1.05 (inactive)
CN(C)CCOC(c1ccccc1)c1ccccc1.Cn1c(=O)c2[nH]c(Cl)nc2n(C)c1=O [Dimenhydrinate] (20 µM)	0.99	0.985	0.954	1.06	1.05 (inactive)	1.02 (inactive)	1.02 (inactive)	0.995 (inactive)	1.01 (inactive)	0.985 (inactive)	0.985 (inactive)	1.03 (inactive)
CC(C)NCC(O)c1ccc(NS(C)(=O)=O)cc1 (stereo not drawn) [Sotalol hydrochloride] (20 µM)	0.907	0.97	1.2	1.01	0.907 (inactive)	1.03 (inactive)	1.18 (inactive)	0.935 (inactive)	1.06 (inactive)	1.08 (inactive)	1.12 (inactive)	1.36 (inactive)
CN1CCN2c3ccccc3Cc3ccccc3C2C1 (stereo not drawn) [Mianserine hydrochloride] (20 µM)	0.914	0.996	0.995	0.931	0.916 (inactive)	0.952 (inactive)	0.998 (inactive)	1.02 (inactive)	0.98 (inactive)	0.999 (inactive)	0.999 (inactive)	1.03 (inactive)
CNC(=O)c1c(I)c(C(=O)NCC(=O)Nc2c(I)c(C(=O)O)c(I)c(C(=O)NCCO)c2I)c(I)c(N(C)C(C)=O)c1I [Ioxaglic acid] (20 µM)	1.16	1.08	1.09	1.02	1.01 (inactive)	0.978 (inactive)	1.01 (inactive)	1.05 (inactive)	1.06 (inactive)	1 (inactive)	1.04 (inactive)	0.982 (inactive)
Clc1ccccc1C(c1ccccc1)(c1ccccc1)n1ccnc1 [Clotrimazole] (20 µM)	0.97	0.974	0.998	0.513	0.999 (inactive)	0.977 (inactive)	0.887 (inactive)	0.997 (inactive)	1.02 (inactive)	0.955 (inactive)	1.01 (inactive)	0.929 (inactive)
C#C[C@]1(O)CC[C@H]2[C@@H]3CCC4=CC(=O)CC[C@@H]4[C@H]3CC[C@@]21C [Norethindrone] (20 µM)	1.09	0.973	1	1.22	1.11 (inactive)	1.01 (inactive)	1.03 (inactive)	0.962 (inactive)	1.03 (inactive)	0.98 (inactive)	0.989 (inactive)	1.04 (inactive)
